Results as given in the OligoGym collection.

molecular target: ABHD8; assay: pooled miR-30 sensor sort-seq; sequence = guide strand; conditions: shRNA
Note: reference of the scale not given here.

| Sequence | sensor-assay potency score (higher = more potent) |
| --- | --- |
| TTGACCTCTACAAAGGTGTAGC | -0.315 |
| TTGCGGTACACGGTGATCCGGC | -0.925 |
| TACAAAGGTGTAGCCATCGCTG | -0.814 |
| TTGAAGATTGAGCAGAAGCTGG | -0.887 |
| TTAACAGCTGCTTCTCCTTGGC | -0.231 |
| TTTTCCACCAGCAACCGCCCAT | -0.43 |
| TTTAACAGCTGCTTCTCCTTGG | 0.506 |
| AAACTTATCGTGCATGCCGTGG | -1.36 |
| TTCGCTTCTTGGCATAGCGCTT | -0.977 |
| TTTGCAGCTAGTGATGCGCTTC | -0.147 |

molecular target: ACACB; assay: as above; conditions: shRNA

| Sequence | sensor-assay potency score (higher = more potent) |
| --- | --- |
| TTTATCACACACTTGTCGTAGT | 0.458 |
| TTTGCTTCTGATTTACTCTTGG | 0.795 |
| TTGTAAGCTGGATCGATCCTTC | -0.276 |
| TAGAGGTATTCCACTGTCCCTG | -0.211 |
| TTGATCTTGACCTCAGCCTGTA | 0.316 |
| TATCACACACTTGTCGTAGTGG | 0.451 |
| TTCAGTAGTGAATCCGCTGGGA | 0.353 |
| TTTGTCTGCATACATTTCTATG | -1.38 |
| TTCATGTAGGTGGTGTAGCTGT | -0.772 |
| TTTATCAGATCTTTCTTTCGGA | 0.775 |
| TAAGAAAGCAACTCCATTCTTG | 0.182 |
| TACTTGTCTGAAAAGGATCGGG | 0.16 |
| TGTATCTGGACTCTCCTCCTTC | -0.0476 |
| TTCTTGTCTTCTTTGGAGGGGG | -0.0633 |
| TTGGATGTGTAGACCTCTCTTC | 0.36 |
| TTCGGTAACTGTCAACCTCTTC | -0.589 |
| TTACTCTTGGTGATCGGCTTGG | 0.104 |
| TACATTTCTATGCACAGCGGGT | -1.13 |
| TTCTCAAACACACACGTCTTAT | -1.28 |
| TTGTCATAAACATCTTCTGGGA | -0.671 |
